Results: PubChem BioAssay (EPA / NIEHS)
Values joined by “and” are separate entries in the source; they are usually repeats but may differ in a detail not shown here. Equal entries are not always repeated. Records with an inconclusive call do not appear. Active and inactive are the calls of the source. How the source made its calls: active means hit-call score of the fitted dose curve at least 0.9, where 1 is the maximum; inconclusive means response in the unintended direction; inactive means score below 0.9.

Assays:
[1] = target: human CYP2C9, CYP2C9 (gene 1559) (UniProt P11712); experiment: NVS_ADME_hCYP2C9: NovaScreen (NVS) CYP450-related Enzyme Activity (ADME) Assay for human CYP2C9 (AID 2283108)
How it was run: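 Cell-free assay of recombinant human CYP2C9 produced in Sf9 cells, with enzyme activity read by fluorescence intensity 0.75 h after compound addition. Loss of signal versus an acetonitrile negative control indicates inhibition. Primary screen used 10 uM in duplicate; actives were retested in concentration series.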

[2] = target: human Phosphoinositide 3-kinase alpha (PI3Ka), PIK3CA (gene 5290) (UniProt P42336); experiment: NVS_ENZ_hPI3Ka: NovaScreen (NVS) Enzymatic Assay for human Phosphoinositide 3-kinase alpha (PI3Ka) (AID 2283196)
How it was run: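 Chemicals were first screened at 25 uM in duplicate, then hits were run as concentration series up to 50 uM. Enzyme activity was measured by fluorescence after mobility-shift separation, with loss of signal relative to DMSO taken as activity.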

[3] = target: human Peroxisome Proliferator-activated Receptor alpha (PPARa), PPARA (gene 5465) (UniProt Q07869); experiment: NVS_NR_hPPARa: NovaScreen (NVS) Nuclear Receptor Binding Assay for human Peroxisome Proliferator-activated Receptor alpha (PPARa) (AID 2283359);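 further: activity means loss of TR-FRET signal versus DMSO baseline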
How it was run: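 One-hour incubation, cell-free extracted protein, TR-FRET binding readout; signal loss vs DMSO scored. Screen: 25 uM duplicates, confirmatory dose series for actives.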

[4] = target: Glucocorticoid receptor (Homo sapiens) (UniProt P04150); experiment: NVS_NR_hGR: NovaScreen (NVS) Nuclear Receptor Binding Assay for human Glucocorticoid Receptor (GR) (AID 2283363);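 further: activity is loss of specific radioligand binding signal relative to DMSO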
How it was run: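 Single-readout cell-free binding: radioligand plus extracted receptor, 16-hour dosing, filter radiodetection; 25 uM duplicate primary, concentration series secondary.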

[5] = target: zebrafish Estrogen Receptor (ESR1), esr1 (gene 259252) (UniProt P57717); experiment: ATG_zfER1_XSP1: Attagene TRANS-FACTORIAL Multi-Species (XSP1) HepG2 Assay for zebrafish Estrogen Receptor (ESR1) (AID 2283772)
How it was run: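 Exogenous chimeric receptor-GAL4 activity is measured in transiently transfected human HepG2 liver cells after 24 h compound exposure. Reporter transcripts are detected by RT-PCR and fluorescent capillary electrophoresis, analysed for signal gain relative to DMSO.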

[6] = tested on: frog Estrogen Receptor (ESR2), gene 100174814; experiment: ATG_frER2_XSP1: Attagene TRANS-FACTORIAL Multi-Species (XSP1) HepG2 Assay for frog Estrogen Receptor (ESR2) (AID 2283774)
How it was run: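 Multiplexed TRANS-format reporter assay in human hepatoma HepG2: chimeric nuclear receptor-Gal4 activity reported as mRNA induction at 24 h, detected by fluorescent RT-PCR products on capillary electrophoresis and fitted upward from DMSO baseline.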

[7] = tested on: frog Estrogen Receptor (ESR1), gene 398734; experiment: ATG_frER1_XSP1: Attagene TRANS-FACTORIAL Multi-Species (XSP1) HepG2 Assay for frog Estrogen Receptor (ESR1) (AID 2283777)
How it was run: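 After transient transfection and 24 h compound treatment, total RNA from HepG2 cells was reverse-transcribed, amplified, FAM-labeled and resolved by capillary electrophoresis. Signal increases were fitted against DMSO controls.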

[8] = tested on: zebrafish Estrogen Receptor (ESR2A), gene 317734; experiment: ATG_zfER2a_XSP1: Attagene TRANS-FACTORIAL Multi-Species (XSP1) HepG2 Assay for zebrafish Estrogen Receptor (ESR2A) (AID 2283778)
How it was run: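 Gain-of-signal reporter transcription readout from GAL4-UAS units in transiently transfected HepG2 cells, 24 h exposure, 3 nM 6-alpha-fluorotestosterone co-present. Detection by RT-PCR with capillary electrophoresis fluorescence.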

[9] = ATG_M_19_XSP1: Attagene TRANS-FACTORIAL Multi-Species (XSP1) HepG2 Assay for M19 Transcription Factor (Internal Marker) (AID 2283798)
How it was run: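 Readout is reporter mRNA induction quantified via RT-PCR, 6-FAM labeling, HpaI digestion and capillary electrophoresis, fitted in the positive direction versus DMSO baseline. Transfected HepG2 cells exposed 24 h, medium including 3 nM 6-alpha-fluorotestosterone.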

[10] = ATG_M_32_XSP1: Attagene TRANS-FACTORIAL Multi-Species (XSP1) HepG2 Assay for M32 Transcription Factor (Internal Marker) (AID 2283799)
How it was run: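 Reporter transcripts from the M32 internal-control unit measured by RT-PCR, FAM labelling, HpaI digestion and capillary electrophoresis after 24 h compound exposure of transfected HepG2, 3 nM 6-alpha-fluorotestosterone included; DMSO baseline, positive-direction fit.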

[11] = target: Peroxisome proliferator-activated receptor gamma (Homo sapiens) (UniProt P37231); experiment: ATG_hPPARg_XSP1: Attagene TRANS-FACTORIAL Multi-Species (XSP1) HepG2 Assay for human Peroxisome Proliferator-activated Receptor gamma (PPARg) (AID 2283800)
How it was run: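 Reporter mRNA induction, measured by RT-PCR with capillary electrophoresis 24 h after dosing, scored as gain over DMSO. Transfected HepG2 cells express exogenous NR-Gal4 chimeras driving GAL4-UAS reporters; medium includes 3 nM 6-alpha-fluorotestosterone.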

[12] = tested on: zebrafish Peroxisome Proliferator-activated Receptor gamma (PPARg), gene 557037; experiment: ATG_zfPPARg_XSP1: Attagene TRANS-FACTORIAL Multi-Species (XSP1) HepG2 Assay for zebrafish Peroxisome Proliferator-activated Receptor gamma (PPARg) (AID 2283801)
How it was run: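 Trans-activation readout of chimeric zebrafish PPARg–GAL4 in transiently transfected human HepG2 cells, 24 h chemical exposure (medium includes 3 nM 6-alpha-fluorotestosterone). Reporter transcripts measured by RT-PCR and capillary electrophoresis, fitted as gain over DMSO.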

[13] = target: mouse Peroxisome Proliferator-activated Receptor gamma (PPARg), Pparg (gene 19016) (UniProt P37238); experiment: ATG_mPPARg_XSP1: Attagene TRANS-FACTORIAL Multi-Species (XSP1) HepG2 Assay for mouse Peroxisome Proliferator-activated Receptor gamma (PPARg) (AID 2283802)
How it was run: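 Readout is reporter mRNA induction, measured by RT-PCR with 6-FAM labelling, HpaI digestion and capillary electrophoresis, 24 h post-dose relative to DMSO. Transient multi-reporter transfection of human HepG2 with mouse PPARg–GAL4 fusion; 3 nM 6-alpha-fluorotestosterone included.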

[14] = target: frog Thyroid hormone Receptor alpha (TRa), thra-a (gene 397942) (UniProt P15204); experiment: ATG_frTRa_XSP1: Attagene TRANS-FACTORIAL Multi-Species (XSP1) HepG2 Assay for frog Thyroid hormone Receptor alpha (TRa) (AID 2283804)
How it was run: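 Reporter transcript induction, measured by RT-PCR with 6-FAM labelling and capillary electrophoresis, 24 hr after dosing transiently transfected HepG2 cells expressing a frog TRa-GAL4 fusion; medium contained 3 nM 6-alpha-fluorotestosterone; increase over DMSO scored.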

[15] = target: human Thyroid hormone Receptor alpha (TRa), THRA (gene 7067) (UniProt P10827); experiment: ATG_hTRa_XSP1: Attagene TRANS-FACTORIAL Multi-Species (XSP1) HepG2 Assay for human Thyroid hormone Receptor alpha (TRa) (AID 2283805)
How it was run: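 Reporter transcripts from the human TRa-Gal4 TRANS unit quantified by RT-PCR, fluorescent labeling and capillary electrophoresis after 24 hours of chemical exposure in transfected HepG2 cells; medium contains 3 nM 6-alpha-fluorotestosterone. Positive direction fit against DMSO.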

[16] = tested on: turtle Thyroid Hormone Receptor, alpha (TRa), gene 101949057; experiment: ATG_trTRa_XSP1: Attagene TRANS-FACTORIAL Multi-Species (XSP1) HepG2 Assay for turtle Thyroid Hormone Receptor, alpha (TRa) (AID 2283806)
How it was run: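 After 24 h chemical exposure, reporter transcripts were measured by RT-PCR with fluorescent primer extension, HpaI digestion and capillary electrophoresis. Cells were transiently transfected HepG2 expressing exogenous NR-Gal4 chimeras; medium contained 3 nM 6-alpha-fluorotestosterone; fitted upward relative to DMSO.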

[17] = target: human Thyroid hormone Receptor beta (TRb), THRB (gene 7068) (UniProt P10828); experiment: ATG_hTRb_XSP1: Attagene TRANS-FACTORIAL Multi-Species (XSP1) HepG2 Assay for human Thyroid hormone Receptor beta (TRb) (AID 2283808)
How it was run: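 Readout is reporter mRNA induction measured by RT-PCR, fluorescent labelling and capillary electrophoresis, fitted upward relative to DMSO. Transiently transfected human HepG2 cells expressing NR-Gal4 chimeras were dosed for 24 h, medium containing 3 nM 6-alpha-fluorotestosterone.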

[18] = target: zebrafish Thyroid Hormone Receptor beta (TRb), thrb (gene 30607) (UniProt Q9PVE4); experiment: ATG_zfTRb_XSP1: Attagene TRANS-FACTORIAL Multi-Species (XSP1) HepG2 Assay for zebrafish Thyroid Hormone Receptor beta (TRb) (AID 2283809)
How it was run: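 HepG2 cells transiently transfected with multiplexed GAL4-UAS reporter units expressing chimeric zebrafish TRb–Gal4. Dosed 24 h with 3 nM 6-alpha-fluorotestosterone present; reporter mRNA measured by RT-PCR, HpaI digestion and capillary electrophoresis; gain of signal versus DMSO.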

[19] = target: zebrafish Estrogen Receptor (ER1), esr1 (gene 259252) (UniProt P57717); experiment: ATG_zfER1_XSP2: Attagene TRANS-FACTORIAL Multi-Species (XSP2) HepG2 Assay for zebrafish Estrogen Receptor (ER1) (AID 2283816)
How it was run: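 After 24 h compound exposure, RNA from transfected HepG2 cells was reverse-transcribed and reporter transcripts resolved by capillary electrophoresis. The TRANS format reads exogenous zebrafish ER1-Gal4 chimera activity on GAL4-UAS elements; gain of signal against DMSO.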

[20] = tested on: zebrafish Estrogen Receptor (ER2a), gene 317734; experiment: ATG_zfER2a_XSP2: Attagene TRANS-FACTORIAL Multi-Species (XSP2) HepG2 Assay for zebrafish Estrogen Receptor (ER2a) (AID 2283818);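 further: hits raise reporter mRNA so AC50 reflects activation of zebrafish ER2a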
How it was run: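 Multiplexed trans-reporter readout: RT-PCR then capillary electrophoresis of reporter transcripts after 24 h compound treatment. Human HepG2 carries transfected zebrafish ER2a-Gal4 chimera; 3 nM 6-alpha-fluorotestosterone plus 1.5 nM norgestrel present. Induction scored against DMSO.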

Glucocorticoid receptor (Homo sapiens), sequence (P04150 whole entry, looked up): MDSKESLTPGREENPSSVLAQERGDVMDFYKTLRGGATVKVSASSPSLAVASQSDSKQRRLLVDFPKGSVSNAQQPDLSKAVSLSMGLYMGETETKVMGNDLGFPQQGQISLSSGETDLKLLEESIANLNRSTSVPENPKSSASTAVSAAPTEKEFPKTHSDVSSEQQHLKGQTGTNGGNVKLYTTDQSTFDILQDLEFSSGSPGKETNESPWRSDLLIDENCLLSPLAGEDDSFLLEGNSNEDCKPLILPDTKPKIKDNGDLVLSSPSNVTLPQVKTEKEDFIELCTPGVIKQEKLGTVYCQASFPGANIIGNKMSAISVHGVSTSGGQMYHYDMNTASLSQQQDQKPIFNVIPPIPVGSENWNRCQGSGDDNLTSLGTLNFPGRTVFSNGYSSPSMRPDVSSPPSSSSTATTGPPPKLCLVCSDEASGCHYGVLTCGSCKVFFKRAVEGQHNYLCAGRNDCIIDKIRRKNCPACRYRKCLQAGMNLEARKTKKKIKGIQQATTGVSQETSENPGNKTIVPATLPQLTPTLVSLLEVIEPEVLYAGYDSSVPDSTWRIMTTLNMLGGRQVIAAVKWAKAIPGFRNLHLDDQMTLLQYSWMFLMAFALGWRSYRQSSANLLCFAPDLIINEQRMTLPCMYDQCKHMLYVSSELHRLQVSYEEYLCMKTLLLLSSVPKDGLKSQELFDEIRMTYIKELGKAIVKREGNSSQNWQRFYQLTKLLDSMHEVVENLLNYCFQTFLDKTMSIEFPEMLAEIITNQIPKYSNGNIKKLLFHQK
human Peroxisome Proliferator-activated Receptor alpha (PPARa), PPARA (gene 5465), sequence (Q07869 whole entry, looked up): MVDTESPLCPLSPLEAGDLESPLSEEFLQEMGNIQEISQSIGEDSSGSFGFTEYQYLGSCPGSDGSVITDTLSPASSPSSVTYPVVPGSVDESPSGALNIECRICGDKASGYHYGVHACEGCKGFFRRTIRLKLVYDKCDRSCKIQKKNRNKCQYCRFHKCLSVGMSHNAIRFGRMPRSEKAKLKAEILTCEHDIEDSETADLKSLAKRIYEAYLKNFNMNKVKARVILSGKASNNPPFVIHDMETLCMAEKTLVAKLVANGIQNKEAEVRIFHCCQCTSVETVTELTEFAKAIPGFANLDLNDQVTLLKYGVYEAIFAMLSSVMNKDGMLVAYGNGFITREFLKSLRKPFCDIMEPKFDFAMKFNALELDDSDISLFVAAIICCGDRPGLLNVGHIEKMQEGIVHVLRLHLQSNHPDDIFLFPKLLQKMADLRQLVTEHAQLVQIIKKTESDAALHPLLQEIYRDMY
human CYP2C9, CYP2C9 (gene 1559), sequence (P11712 whole entry, looked up): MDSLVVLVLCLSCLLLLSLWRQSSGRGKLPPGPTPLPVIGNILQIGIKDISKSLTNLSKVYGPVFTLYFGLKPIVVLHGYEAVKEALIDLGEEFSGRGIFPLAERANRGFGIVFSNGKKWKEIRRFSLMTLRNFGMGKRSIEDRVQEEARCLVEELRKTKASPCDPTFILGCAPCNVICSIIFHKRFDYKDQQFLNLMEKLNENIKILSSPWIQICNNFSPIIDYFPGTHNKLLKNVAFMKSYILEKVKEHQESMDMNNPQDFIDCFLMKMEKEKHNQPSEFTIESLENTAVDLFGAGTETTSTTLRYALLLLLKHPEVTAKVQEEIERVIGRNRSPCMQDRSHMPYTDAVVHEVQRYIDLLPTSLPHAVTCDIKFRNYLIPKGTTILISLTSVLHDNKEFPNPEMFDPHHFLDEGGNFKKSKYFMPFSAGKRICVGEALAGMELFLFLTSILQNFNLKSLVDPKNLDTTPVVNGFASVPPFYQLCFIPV
frog Thyroid hormone Receptor alpha (TRa), thra-a (gene 397942), sequence (P15204 whole entry, looked up, the tested form may be a part): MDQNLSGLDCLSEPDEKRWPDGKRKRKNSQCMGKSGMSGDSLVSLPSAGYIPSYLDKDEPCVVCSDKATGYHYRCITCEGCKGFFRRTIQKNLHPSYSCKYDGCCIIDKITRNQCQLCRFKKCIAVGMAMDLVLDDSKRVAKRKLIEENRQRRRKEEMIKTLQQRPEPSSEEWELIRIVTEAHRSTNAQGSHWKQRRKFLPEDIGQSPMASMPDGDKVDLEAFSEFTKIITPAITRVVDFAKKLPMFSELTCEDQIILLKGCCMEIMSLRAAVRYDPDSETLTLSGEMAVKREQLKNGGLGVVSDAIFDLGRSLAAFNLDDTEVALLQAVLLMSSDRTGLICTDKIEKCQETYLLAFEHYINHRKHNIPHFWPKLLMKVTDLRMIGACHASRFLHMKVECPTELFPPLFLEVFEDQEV
zebrafish Thyroid Hormone Receptor beta (TRb), thrb (gene 30607), sequence (Q9PVE4 whole entry, looked up, the tested form may be a part): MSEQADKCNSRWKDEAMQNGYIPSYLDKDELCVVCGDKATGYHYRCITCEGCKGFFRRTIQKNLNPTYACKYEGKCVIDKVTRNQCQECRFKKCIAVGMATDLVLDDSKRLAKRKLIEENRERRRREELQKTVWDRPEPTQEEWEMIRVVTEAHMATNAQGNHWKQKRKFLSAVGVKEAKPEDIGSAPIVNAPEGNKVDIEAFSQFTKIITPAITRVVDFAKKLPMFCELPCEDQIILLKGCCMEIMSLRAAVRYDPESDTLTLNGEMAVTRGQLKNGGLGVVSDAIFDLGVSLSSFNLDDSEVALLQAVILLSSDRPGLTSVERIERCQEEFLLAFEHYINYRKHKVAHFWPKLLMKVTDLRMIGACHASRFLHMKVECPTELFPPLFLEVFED
human Phosphoinositide 3-kinase alpha (PI3Ka), PIK3CA (gene 5290), sequence (P42336 whole entry, looked up): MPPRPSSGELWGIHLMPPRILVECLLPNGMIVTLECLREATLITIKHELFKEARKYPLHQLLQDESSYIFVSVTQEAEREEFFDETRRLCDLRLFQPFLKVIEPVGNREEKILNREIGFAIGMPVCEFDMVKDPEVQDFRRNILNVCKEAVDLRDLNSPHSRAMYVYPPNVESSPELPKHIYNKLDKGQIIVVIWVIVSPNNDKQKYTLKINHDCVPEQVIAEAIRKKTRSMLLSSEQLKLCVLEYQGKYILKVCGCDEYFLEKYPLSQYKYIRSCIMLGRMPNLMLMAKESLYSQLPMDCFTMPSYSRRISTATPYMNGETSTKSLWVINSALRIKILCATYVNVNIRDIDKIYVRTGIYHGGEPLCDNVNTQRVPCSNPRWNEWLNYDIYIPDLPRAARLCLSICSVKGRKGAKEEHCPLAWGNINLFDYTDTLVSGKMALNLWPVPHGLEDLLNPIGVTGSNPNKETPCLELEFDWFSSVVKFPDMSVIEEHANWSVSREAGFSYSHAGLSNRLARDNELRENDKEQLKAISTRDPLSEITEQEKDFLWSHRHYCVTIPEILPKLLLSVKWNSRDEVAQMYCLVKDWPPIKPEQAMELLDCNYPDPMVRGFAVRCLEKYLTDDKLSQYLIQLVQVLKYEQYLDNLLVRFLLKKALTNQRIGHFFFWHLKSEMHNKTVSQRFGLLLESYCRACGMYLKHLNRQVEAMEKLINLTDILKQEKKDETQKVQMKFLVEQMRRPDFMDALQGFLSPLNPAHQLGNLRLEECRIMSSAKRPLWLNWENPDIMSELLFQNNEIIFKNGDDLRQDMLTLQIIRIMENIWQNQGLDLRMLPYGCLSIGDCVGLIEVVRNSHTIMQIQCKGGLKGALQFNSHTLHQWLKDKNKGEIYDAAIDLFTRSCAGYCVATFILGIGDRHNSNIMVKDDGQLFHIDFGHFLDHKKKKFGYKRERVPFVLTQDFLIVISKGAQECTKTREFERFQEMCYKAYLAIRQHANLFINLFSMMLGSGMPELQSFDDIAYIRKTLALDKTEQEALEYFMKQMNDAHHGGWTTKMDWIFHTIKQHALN
mouse Peroxisome Proliferator-activated Receptor gamma (PPARg), Pparg (gene 19016), sequence (P37238 whole entry, looked up, the tested form may be a part): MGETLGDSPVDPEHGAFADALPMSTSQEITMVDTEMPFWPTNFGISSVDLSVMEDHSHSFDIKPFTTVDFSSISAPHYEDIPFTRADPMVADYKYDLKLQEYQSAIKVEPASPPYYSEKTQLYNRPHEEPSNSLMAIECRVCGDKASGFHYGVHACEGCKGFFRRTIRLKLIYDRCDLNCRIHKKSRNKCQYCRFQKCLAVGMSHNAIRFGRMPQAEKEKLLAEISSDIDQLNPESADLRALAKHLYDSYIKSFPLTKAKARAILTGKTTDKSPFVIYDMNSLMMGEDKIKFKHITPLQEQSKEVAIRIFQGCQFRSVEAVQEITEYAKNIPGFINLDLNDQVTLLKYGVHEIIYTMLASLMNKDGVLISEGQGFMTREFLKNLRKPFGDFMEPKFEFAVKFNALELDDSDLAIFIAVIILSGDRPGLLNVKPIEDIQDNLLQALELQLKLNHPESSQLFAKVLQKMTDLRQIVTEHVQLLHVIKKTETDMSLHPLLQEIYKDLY
human Thyroid hormone Receptor alpha (TRa), THRA (gene 7067), sequence (P10827 whole entry, looked up, the tested form may be a part): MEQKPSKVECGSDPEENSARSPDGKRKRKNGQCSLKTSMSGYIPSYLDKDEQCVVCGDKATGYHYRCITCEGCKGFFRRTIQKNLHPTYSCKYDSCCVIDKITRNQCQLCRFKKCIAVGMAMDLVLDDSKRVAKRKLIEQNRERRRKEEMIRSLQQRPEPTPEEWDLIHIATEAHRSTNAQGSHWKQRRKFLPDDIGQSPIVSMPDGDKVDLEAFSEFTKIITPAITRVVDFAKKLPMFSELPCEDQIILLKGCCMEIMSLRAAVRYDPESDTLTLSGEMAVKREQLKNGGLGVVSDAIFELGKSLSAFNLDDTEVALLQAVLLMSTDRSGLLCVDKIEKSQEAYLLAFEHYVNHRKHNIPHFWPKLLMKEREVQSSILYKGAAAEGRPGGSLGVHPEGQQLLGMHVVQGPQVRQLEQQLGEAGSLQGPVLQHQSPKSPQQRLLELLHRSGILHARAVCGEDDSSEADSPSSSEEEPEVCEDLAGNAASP

With `CC(C)(c1cc(Cl)c(O)c(Cl)c1)c1cc(Cl)c(O)c(Cl)c1` the AC50 [1] was 2290 nM (active), the AC50 [2] was 3450 nM (active) and the AC50 [3] was 20200 nM (active). The AC50 [4] was 544 nM (active) and 146 nM (active), the outcome [5] was “inactive” and the AC50 [6] was 3550 nM (active). The outcome [7] was “inactive”, the AC50 [8] was 2020 nM (active) and the outcome [9] was “inactive”. For the same compound, the outcome [10] was “inactive”, the AC50 [11] was 2730 nM (active) and the outcome [12] was “inactive”. The AC50 [13] was 2920 nM (active), the outcome [14] was “inactive” and the outcome [15] was “inactive”. The outcome [16] was “inactive”, the outcome [17] was “inactive” and the outcome [18] was “inactive”. The outcome [19] was “inactive” and the AC50 [20] was 1620 nM (active).
